Bioassay records from PubChem.
C diff HTS: C. difficile growth inhibitors, primary screen, HTS; actives 0.25% (n = 86,000); growth activity, negative = inhibition, % at 16 µg/mL (by protocol); Clostridium difficile clinical isolate growth, OD600, 24 h; hits give low values;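 active = mean growth activity at or below -80% and every replicate also at or below -80%; inconclusive = mean at or below -80% but some replicate above -80%; inactive = mean growth activity above -80%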
T cruzi growth-1: T. cruzi intracellular proliferation inhibitors, primary screen, cell-based, beta-gal Tulahuen parasites, NIH3T3 host, luminescence | T. cruzi beta-gal in NIH3T3, GalScreen luminescence, 90 h | inhibition, % at 8.34 µM | actives 5.9% (n = 77,000);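 active = mean inhibition above about 93%, with at least 55% of replicates each passing it, limit read from the data, passing the limit was not always enough; inconclusive = only one of those two conditions holds; inactive = neither condition holds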
Pf Dd2 inh: P. falciparum Dd2 growth inhibitors, primary screen, SYBR Green fluorescence, single dose replicates | 72 h; hits give low values | activity change, % at 10 µM | actives 2.3% (n = 94,000); in the data active = activity change below about -80%; inconclusive = no clear call, values can overlap the other calls
T cruzi growth-2: T. cruzi intracellular proliferation inhibitors, confirmation, cell-based, NIH3T3 host, beta-gal parasite, luminescence, cherry-pick | shares compounds with T cruzi growth-1 | T. cruzi beta-gal in NIH3T3, GalScreen luminescence, 90 h | inhibition, % at 8.35 µM | actives 72% (n = 5,600) | AID 651739, 2012;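 active = mean replicate inhibition above about 95% and at least 55% of replicates individually reaching it, limit read from the data; inconclusive = only one of the two criteria is met; inactive = neither criterion is met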
T cruzi growth-3: inhibitors of intracellular T. cruzi replication, confirmation, NIH3T3 host cells, beta-gal parasites, cherry-pick, set 2 | shares compounds with T cruzi growth-1 | T. cruzi beta-gal in NIH3T3, GalScreen luminescence, 90 h | inhibition, % at 2.09 µM | actives 21% (n = 5,600) | AID 651740, 2012;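 active = mean inhibition above about 95%, with at least 55% of replicates also reaching it, limit read from the data; inconclusive = meets just one of the two conditions; inactive = meets neither condition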
3T3 cytotox: cytotoxicity in mouse NIH/3T3 fibroblasts, confirmation, cytotoxicity control for T. cruzi proliferation inhibitor project, cell-based, cherry-pick, single point; cytotoxicity (signal decrease), % at 8.35 µM; shares compounds with T cruzi growth-1; NIH/3T3 viability, CellTiter-Glo ATP luminescence, 90 h; actives 14% (n = 5,600);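 active = mean signal decrease across replicates above about 35% based on untreated-well scatter, with enough replicates individually passing, limit read from the data; inconclusive = no rule stated though some were filed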
NIH3T3 tox 2: NIH/3T3 fibroblast cytotoxicity, confirmation, cytotoxicity control, cell-based, cherry-pick, single point, set 2. shares compounds with T cruzi growth-1. NIH/3T3 viability, CellTiter-Glo ATP luminescence, 90 h. inhibition, % at 24.9 µM. actives 56% (n = 5,600). AID 651744, 2012;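 active = mean loss of cell viability signal at or above a set limit, and enough replicates individually reaching it; inconclusive = meets only the mean limit or only the replicate share; inactive = meets neither condition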
Large screens that a line does not name were inactive (follow-up assays come after a bar, where shown); ! = a repeat was not active. An excerpt weighted towards active compounds, which were near 6.8% of everything screened.

CCCNC(=O)[C@@H]1[C@@H](CO)[C@@H]2Cn3c(ccc(C4=CCCC4)c3=O)[C@@H]2N1C(=O)c1cnccn1	T cruzi growth-1 97.4 | T cruzi growth-2 inactive | T cruzi growth-3 inactive | 3T3 cytotox inactive | NIH3T3 tox 2 inactive
C[C@@H]1CCCCO[C@H](CN(C)C(=O)Nc2cccc3ccccc23)[C@@H](C)CN([C@H](C)CO)C(=O)c2cc(NC(=O)Nc3cccc4ccccc34)ccc2O1	none (no result: C diff HTS)
CO[C@H]1CN(C)C(=O)c2cc(NC(=O)NC3CCCC3)ccc2OC[C@@H](C)N(CC2CC2)C[C@@H]1C	none (no result: T cruzi growth-1)
CO[C@H]1CN(C)C(=O)c2ccc(NC(=O)Nc3ccccc3)cc2OC[C@H](C)N(C(=O)Nc2c(C)noc2C)C[C@@H]1C	none (no result: T cruzi growth-1)
Cc1ccccc1-c1ccc2c(c1)O[C@@H](CN(C)C)[C@@H](C)CN([C@@H](C)CO)S2(=O)=O	none (no result: Pf Dd2 inh)
Cc1ccc(S(=O)(=O)Nc2ccc3c(c2)C(=O)N([C@@H](C)CO)C[C@H](C)[C@@H](CN(C)S(=O)(=O)c2ccc(C)cc2)OCCCC[C@H](C)O3)cc1	T cruzi growth-1 105.7 (no result: C diff HTS) | T cruzi growth-2 107.7 | T cruzi growth-3 inactive | 3T3 cytotox inactive | NIH3T3 tox 2 inactive
COc1ccc(CN(C)C[C@@H]2OCCCC[C@H](C)Oc3ccc(NC(=O)Nc4ccc5c(c4)OCO5)cc3C(=O)N([C@H](C)CO)C[C@H]2C)cc1	none (no result: C diff HTS)
C[C@@H]1CCCCO[C@@H](CN(C)Cc2ccc(C(F)(F)F)cc2)[C@@H](C)CN([C@H](C)CO)C(=O)c2cc(NC(=O)Cc3ccccc3)ccc2O1	none (no result: C diff HTS)
CC(C)NC(=O)N(C)C[C@@H]1Oc2c(NC(=O)Nc3cccc4ccccc34)cccc2C(=O)N([C@@H](C)CO)C[C@H]1C	none
Cc1ccc(-c2ccc3c(c2)O[C@H](CN(C)C(=O)C2CCCCC2)[C@H](C)CN([C@H](C)CO)S3(=O)=O)cc1	T cruzi growth-1 121 (no result: C diff HTS) | T cruzi growth-2 96 | T cruzi growth-3 inconclusive | 3T3 cytotox inactive | NIH3T3 tox 2 105
O=C(C1CCC1)N1CC[C@@H]2[C@H]1c1cc(-c3cccc(F)c3)ccc1N[C@@H]2CO	T cruzi growth-1 101 | T cruzi growth-2 105 | T cruzi growth-3 109 | 3T3 cytotox inactive | NIH3T3 tox 2 74
CCNC(=O)[C@@H]1[C@@H](CO)[C@@H]2Cn3c(ccc(-c4ccccc4F)c3=O)[C@H]1N2CC	none
O=C(C[C@H]1CC[C@@H]2[C@H](COC[C@@H](O)CN2C(=O)Nc2ccc(Cl)c(Cl)c2)O1)NCc1ccccc1	none (no result: C diff HTS)
CS(=O)(=O)N1CC2(C1)[C@H](c1ccccc1)[C@H](CO)N2CC1CC1	none (no result: T cruzi growth-1)
C[C@@H]1CN([C@H](C)CO)C(=O)c2cccc(NS(=O)(=O)c3ccc(Cl)cc3)c2O[C@@H]1CN(C)S(C)(=O)=O	none
CCCNC(=O)N1CC2(CCN(C(=O)C3CCCC3)CC2)c2c([nH]c3cc(OC)ccc23)[C@H]1CO	none (no result: T cruzi growth-1)
COc1cccc(-c2ccc3c(c2)[C@@H]2[C@@H](CCN2C(=O)NC2CCCCC2)[C@H](CO)N3C)c1	none (no result: T cruzi growth-1)
N#C[C@H]1[C@H](c2ccc(C#CC3CC3)cc2)[C@@H](CO)N1C(=O)c1cccc(F)c1	T cruzi growth-1 inconclusive | T cruzi growth-2 97.3 | T cruzi growth-3 100.8 | 3T3 cytotox inactive | NIH3T3 tox 2 inactive
N#Cc1ccc(-c2ccc([C@H]3[C@H](CO)N4CCCCN(C(=O)Nc5ccc(F)cc5)C[C@@H]34)cc2)cc1	none
COCC(=O)N(C)C[C@H]1Oc2cc(C#C[C@@H](C)O)ccc2S(=O)(=O)N([C@H](C)CO)C[C@@H]1C	none (no result: Pf Dd2 inh)
COc1ccc(CN(C)C[C@H]2OCCCC[C@@H](C)Oc3ccc(NC(=O)Nc4ccc5c(c4)OCO5)cc3C(=O)N([C@H](C)CO)C[C@H]2C)cc1	T cruzi growth-1 106.4 (no result: C diff HTS) | T cruzi growth-2 106.3 | T cruzi growth-3 inactive | 3T3 cytotox inactive | NIH3T3 tox 2 63.7
CS(=O)(=O)N1CCCCN2[C@@H](CO)[C@H](c3ccc(C4=CCCC4)cc3)[C@@H]2C1	T cruzi growth-1 inconclusive | T cruzi growth-2 inactive | T cruzi growth-3 inactive | 3T3 cytotox inactive | NIH3T3 tox 2 inactive
Cc1ccc(S(=O)(=O)N(C)C[C@@H]2OCCCC[C@H](C)Oc3ccc(NC(=O)Nc4ccc(C(F)(F)F)cc4)cc3C(=O)N([C@@H](C)CO)C[C@H]2C)cc1	none (no result: T cruzi growth-1)
CO[C@H]1CN(C)C(=O)c2cc(NC(=O)C3CCCC3)ccc2OC[C@@H](C)NC[C@@H]1C	none (no result: C diff HTS, Pf Dd2 inh)
CN(C)CCCNC(=O)C[C@H]1CC[C@@H]2[C@H](COC[C@H](O)CN2CC2CCCC2)O1	T cruzi growth-1 inconclusive (no result: Pf Dd2 inh) | T cruzi growth-2 inactive | T cruzi growth-3 inactive | 3T3 cytotox inactive | NIH3T3 tox 2 inactive
O=C(C[C@H]1C[C@@H]2c3cc(NC(=O)Nc4ccccc4)ccc3O[C@@H]2[C@H](CO)O1)NCC1CC1	none
Cc1cccc(-c2ccc([C@@H]3[C@H](CO)N4CCCCN(C(=O)c5cccnc5)C[C@@H]34)cc2)c1	T cruzi growth-1 105 | T cruzi growth-2 inactive | T cruzi growth-3 inactive | 3T3 cytotox inactive | NIH3T3 tox 2 36
O=C(C[C@@H]1CC[C@@H]2NC[C@H](O)COC[C@H]2O1)NCCN1CCCC1	none (no result: T cruzi growth-1)
O=C(C[C@H]1CC[C@@H]2[C@H](COC[C@@H](O)CN2Cc2cccc(C(F)(F)F)c2)O1)NCc1ccc(Cl)cc1	T cruzi growth-1 178.1 | T cruzi growth-2 108.9 | T cruzi growth-3 inactive | 3T3 cytotox 47.2 | NIH3T3 tox 2 56.3
N#C[C@@H]1[C@H](c2ccc(C3=CCCC3)cc2)[C@H](CO)N1C(=O)C1CCC1	T cruzi growth-1 103 | T cruzi growth-2 110 | T cruzi growth-3 inactive | 3T3 cytotox inactive | NIH3T3 tox 2 inactive
CO[C@@H]1CN(C)C(=O)c2ccc(NC(=O)c3ccccc3)cc2OC[C@H](C)N(CC2CC2)C[C@H]1C	none (no result: C diff HTS)
N#C[C@@H]1[C@@H](c2ccc(C#Cc3cccc(F)c3)cc2)[C@@H](CO)N1C(=O)C1CC1	none
COc1cccc(-c2ccc3c(c2)O[C@H](CN(C)C(=O)c2ccccc2F)[C@H](C)CN([C@@H](C)CO)S3(=O)=O)c1	none (no result: T cruzi growth-1)
CC(C)C#Cc1ccc([C@H]2[C@H](CO)N3CCCCN(C(=O)Nc4ccccc4)C[C@@H]23)cc1	none
C[C@H]1CN([C@@H](C)CO)C(=O)c2cc(Br)cnc2O[C@@H]1CN(C)C(=O)Nc1ccc(C(F)(F)F)cc1	T cruzi growth-1 102 | T cruzi growth-2 108 | T cruzi growth-3 inactive | 3T3 cytotox inactive | NIH3T3 tox 2 54
